# From the supplement of paper PMC10849652
# Of roughly 7,900 targets only a part is listed; those with a hit were picked by preference. About 0.6% of all pairs of compound and target were hits. Unmarked numbers belong to inactive results.
# Experiments:
# Test in all cases: log2 fold change, soluble protein after heating vs DMSO (PISA); higher = thermal stabilisation; K562 cells, 10 uM, 30 min; active = over 0.2 and 3.5 SD of the protein, either way, in both replicates (recomputed)
# erlotinib = compound: C#Cc1cccc(Nc2ncnc3cc(OCCOC)c(OCCOC)cc23)c1 [erlotinib]
# Summary of the method: (§1)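 Soluble protein was quantified by TMTpro 16plex LC-MS/MS after channel sums were equalised. It was obtained as the supernatant after 21,000xg for 90 min from pooled aliquots of K562 cells (2×10^6 cells/mL, 10 μM compound, 30 min) heated for 3 min across 48°C-58°C and extracted in PBS with 0.5% NP-40 at 4°C. Thermal stability values are relative to control samples and come from duplicates. They are given as log2 fold changes.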
# [1] = compound: C/C(=N\NC(=O)C1=CC(=CC=C1)S(=O)(=O)N2CCOCC2)/C3=C(C=CC(=C3)Cl)O
# Summary of the method: as §1
# [2] = compound: C1=CC(=C(C=C1Cl)C2=NC3=NC=CN=C3C(=N2)NC4=CC=NC=C4)F
# Summary of the method: as §1
# [3] = compound: C1=CC(=CC=C1C2=NC3=C(N2)C=C(C=C3)C(=O)N)OC4=CC=C(C=C4)Cl
# Summary of the method: as §1
# [4] = compound: C1=CC2=C(C=CC(=C2)/C=C\3/C(=O)NC(=NCC4=CC=CS4)S3)N=C1
# Summary of the method: as §1
# [5] = compound: C1=CC2=NC=CN=C2C=C1/C=C/3\C(=O)NC(=O)S3
# Summary of the method: as §1
# [6] = compound: C1=CC=C(C=C1)C2=NC(=C(N2)C3=CC=NC=C3)C4=CC(=C(C=C4)Cl)O
# Summary of the method: as §1
# [7] = compound: C1=CC=C2C(=C1)C3=NNC4=CC=CC(=C43)C2=O
# Summary of the method: as §1
# [8] = compound: C1CCN(C1)C(=O)NC2=CC=CC(=C2)NC3=NC=C(C(=N3)NCCC4=CN=CN4)Br
# Summary of the method: as §1
# [9] = compound: C1CN(CCC1(CC2=CC=C(C=C2)Cl)N)C3=NC=NC4=C3C=CN4
# Summary of the method: as §1
# Sequence of UniProt O94901 (O94901 whole entry, looked up): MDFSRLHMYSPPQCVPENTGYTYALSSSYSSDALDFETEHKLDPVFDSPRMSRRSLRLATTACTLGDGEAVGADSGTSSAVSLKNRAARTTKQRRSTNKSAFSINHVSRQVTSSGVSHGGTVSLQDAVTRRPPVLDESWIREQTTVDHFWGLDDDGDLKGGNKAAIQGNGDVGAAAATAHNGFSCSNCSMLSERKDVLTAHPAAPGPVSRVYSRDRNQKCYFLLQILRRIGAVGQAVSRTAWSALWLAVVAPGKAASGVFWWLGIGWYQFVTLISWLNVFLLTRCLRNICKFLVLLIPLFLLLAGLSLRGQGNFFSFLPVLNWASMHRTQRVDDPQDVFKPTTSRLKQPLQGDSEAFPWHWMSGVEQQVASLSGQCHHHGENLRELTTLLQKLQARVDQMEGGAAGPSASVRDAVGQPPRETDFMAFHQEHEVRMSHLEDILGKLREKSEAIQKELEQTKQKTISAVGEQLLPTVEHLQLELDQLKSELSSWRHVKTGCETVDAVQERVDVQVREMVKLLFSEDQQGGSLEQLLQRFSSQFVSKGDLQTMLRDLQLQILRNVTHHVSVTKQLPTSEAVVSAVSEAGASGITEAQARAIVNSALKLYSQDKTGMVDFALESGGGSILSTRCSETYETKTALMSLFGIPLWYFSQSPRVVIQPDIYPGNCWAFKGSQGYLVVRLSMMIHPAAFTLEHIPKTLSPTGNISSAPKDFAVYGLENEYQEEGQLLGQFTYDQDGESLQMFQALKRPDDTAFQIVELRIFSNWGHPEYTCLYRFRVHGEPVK
# Sequence of UniProt Q92581 (Q92581 whole entry, looked up): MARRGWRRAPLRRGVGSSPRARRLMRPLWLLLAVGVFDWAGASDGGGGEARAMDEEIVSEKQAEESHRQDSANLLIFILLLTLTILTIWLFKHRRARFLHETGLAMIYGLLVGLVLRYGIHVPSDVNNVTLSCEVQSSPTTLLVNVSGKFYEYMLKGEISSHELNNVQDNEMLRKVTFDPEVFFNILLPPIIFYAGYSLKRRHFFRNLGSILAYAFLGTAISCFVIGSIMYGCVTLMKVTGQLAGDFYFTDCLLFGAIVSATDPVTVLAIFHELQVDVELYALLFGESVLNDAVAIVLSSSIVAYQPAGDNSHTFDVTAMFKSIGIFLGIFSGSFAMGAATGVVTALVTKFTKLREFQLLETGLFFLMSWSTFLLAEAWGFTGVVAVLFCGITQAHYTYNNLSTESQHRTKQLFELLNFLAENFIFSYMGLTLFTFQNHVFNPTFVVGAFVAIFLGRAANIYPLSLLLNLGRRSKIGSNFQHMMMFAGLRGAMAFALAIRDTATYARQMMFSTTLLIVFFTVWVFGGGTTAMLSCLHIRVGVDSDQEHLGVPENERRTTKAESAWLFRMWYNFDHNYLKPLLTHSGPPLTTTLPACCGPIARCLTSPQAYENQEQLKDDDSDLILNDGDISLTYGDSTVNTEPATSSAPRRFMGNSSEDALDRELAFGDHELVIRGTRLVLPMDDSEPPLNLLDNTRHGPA
# Sequence of UniProt Q86VD7 (Q86VD7 whole entry, looked up): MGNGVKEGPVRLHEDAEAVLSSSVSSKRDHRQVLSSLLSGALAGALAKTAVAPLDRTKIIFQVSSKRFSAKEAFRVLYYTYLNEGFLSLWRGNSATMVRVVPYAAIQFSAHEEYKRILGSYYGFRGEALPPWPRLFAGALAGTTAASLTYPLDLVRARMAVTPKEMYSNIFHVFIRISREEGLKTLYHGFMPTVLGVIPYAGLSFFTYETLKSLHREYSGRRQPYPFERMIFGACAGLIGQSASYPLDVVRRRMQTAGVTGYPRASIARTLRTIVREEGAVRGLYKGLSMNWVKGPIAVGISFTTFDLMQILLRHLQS
# Sequence of UniProt Q15796 (Q15796 whole entry, looked up): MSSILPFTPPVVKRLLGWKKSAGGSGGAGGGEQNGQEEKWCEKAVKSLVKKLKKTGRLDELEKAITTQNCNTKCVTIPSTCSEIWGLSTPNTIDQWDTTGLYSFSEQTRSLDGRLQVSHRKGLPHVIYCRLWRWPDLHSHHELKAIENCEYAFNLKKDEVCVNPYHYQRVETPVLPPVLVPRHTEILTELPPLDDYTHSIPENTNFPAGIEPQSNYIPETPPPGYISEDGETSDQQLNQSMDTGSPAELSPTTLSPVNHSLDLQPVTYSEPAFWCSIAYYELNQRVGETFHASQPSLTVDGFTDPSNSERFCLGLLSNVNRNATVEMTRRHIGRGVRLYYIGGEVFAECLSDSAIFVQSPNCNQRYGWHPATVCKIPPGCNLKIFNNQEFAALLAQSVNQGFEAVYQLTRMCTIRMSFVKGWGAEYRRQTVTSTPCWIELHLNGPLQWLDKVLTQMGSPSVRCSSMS
# Sequence of UniProt O60271 (O60271 whole entry, looked up): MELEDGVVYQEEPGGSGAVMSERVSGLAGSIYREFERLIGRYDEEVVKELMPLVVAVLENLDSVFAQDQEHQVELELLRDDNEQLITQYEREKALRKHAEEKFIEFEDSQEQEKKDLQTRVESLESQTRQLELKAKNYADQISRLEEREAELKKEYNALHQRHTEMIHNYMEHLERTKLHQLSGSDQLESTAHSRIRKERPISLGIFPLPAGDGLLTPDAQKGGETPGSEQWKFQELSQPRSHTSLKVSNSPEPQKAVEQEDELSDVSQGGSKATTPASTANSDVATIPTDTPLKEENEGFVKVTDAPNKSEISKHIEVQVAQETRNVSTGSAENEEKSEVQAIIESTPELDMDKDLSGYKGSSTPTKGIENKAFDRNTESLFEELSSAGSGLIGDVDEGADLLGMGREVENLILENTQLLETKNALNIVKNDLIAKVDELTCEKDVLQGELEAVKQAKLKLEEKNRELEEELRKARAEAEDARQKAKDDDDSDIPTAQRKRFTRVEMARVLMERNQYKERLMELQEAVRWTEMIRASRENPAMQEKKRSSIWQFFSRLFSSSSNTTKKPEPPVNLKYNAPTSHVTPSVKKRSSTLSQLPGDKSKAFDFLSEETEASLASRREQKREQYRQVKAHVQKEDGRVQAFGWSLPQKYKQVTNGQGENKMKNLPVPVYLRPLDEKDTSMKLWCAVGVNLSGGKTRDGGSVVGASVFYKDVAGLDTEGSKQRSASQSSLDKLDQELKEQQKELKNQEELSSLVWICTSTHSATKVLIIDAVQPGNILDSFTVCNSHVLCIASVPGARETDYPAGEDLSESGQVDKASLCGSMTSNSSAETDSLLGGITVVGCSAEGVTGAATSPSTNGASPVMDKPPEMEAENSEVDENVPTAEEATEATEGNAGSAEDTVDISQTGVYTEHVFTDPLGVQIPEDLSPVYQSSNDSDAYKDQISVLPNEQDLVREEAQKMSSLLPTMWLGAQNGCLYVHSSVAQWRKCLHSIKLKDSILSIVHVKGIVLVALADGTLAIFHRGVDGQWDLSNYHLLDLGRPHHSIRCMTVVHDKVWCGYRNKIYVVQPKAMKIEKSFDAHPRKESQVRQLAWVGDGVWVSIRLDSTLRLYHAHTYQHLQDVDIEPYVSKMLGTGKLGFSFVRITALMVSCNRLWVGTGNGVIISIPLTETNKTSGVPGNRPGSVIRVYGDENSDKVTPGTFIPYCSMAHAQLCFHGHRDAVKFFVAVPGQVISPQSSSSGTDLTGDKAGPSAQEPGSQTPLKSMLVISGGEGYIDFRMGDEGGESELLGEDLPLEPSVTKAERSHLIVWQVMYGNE
# Sequence of UniProt Q8N9U0 (Q8N9U0 whole entry, looked up): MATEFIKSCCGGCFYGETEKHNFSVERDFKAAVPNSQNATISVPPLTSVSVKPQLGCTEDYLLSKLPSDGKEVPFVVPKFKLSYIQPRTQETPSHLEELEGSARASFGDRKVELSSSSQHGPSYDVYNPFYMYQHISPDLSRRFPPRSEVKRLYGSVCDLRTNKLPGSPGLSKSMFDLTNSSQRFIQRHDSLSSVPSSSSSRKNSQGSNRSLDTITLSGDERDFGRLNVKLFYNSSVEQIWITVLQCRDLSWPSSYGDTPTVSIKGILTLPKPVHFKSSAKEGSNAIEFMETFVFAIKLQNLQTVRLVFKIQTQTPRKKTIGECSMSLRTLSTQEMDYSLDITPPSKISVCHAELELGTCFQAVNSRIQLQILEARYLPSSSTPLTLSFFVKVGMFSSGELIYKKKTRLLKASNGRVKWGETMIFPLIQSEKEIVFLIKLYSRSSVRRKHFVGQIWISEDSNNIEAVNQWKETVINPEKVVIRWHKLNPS
# Sequence of UniProt P35711 (P35711 whole entry, looked up): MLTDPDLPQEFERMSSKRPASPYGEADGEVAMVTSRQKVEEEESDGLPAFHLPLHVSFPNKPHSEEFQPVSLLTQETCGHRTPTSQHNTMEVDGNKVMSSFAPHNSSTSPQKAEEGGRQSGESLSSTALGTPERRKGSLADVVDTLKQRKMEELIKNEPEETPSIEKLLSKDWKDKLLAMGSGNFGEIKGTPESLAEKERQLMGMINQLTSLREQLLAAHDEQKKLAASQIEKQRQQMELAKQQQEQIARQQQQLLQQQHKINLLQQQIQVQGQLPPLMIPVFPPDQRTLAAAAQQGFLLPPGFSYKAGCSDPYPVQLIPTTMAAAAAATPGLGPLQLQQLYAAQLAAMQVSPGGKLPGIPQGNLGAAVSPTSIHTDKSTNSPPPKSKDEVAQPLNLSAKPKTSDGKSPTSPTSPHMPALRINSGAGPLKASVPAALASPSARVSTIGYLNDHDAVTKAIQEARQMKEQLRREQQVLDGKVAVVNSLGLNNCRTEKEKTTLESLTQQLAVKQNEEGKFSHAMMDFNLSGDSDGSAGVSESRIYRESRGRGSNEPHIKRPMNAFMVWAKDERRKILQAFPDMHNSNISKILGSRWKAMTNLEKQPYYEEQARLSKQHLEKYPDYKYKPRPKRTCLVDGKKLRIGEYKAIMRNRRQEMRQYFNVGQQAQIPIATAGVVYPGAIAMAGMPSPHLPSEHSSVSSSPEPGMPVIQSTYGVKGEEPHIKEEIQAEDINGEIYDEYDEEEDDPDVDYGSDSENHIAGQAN
# Sequence of UniProt P30626 (P30626 whole entry, looked up): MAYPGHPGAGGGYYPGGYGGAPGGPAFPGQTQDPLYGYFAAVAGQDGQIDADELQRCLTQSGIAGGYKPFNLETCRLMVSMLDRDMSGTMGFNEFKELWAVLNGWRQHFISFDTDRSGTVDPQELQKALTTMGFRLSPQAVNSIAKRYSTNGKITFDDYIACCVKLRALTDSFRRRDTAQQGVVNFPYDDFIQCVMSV
Target,log2 fold change (erlotinib),log2 fold change [1],log2 fold change [2],log2 fold change [3],log2 fold change [4],log2 fold change [5],log2 fold change [6],log2 fold change [7],log2 fold change [8],log2 fold change [9]
SRI (UniProt P30626),-0.042,0.113,0.322,0.025,0.09,0.121,0.185,0.016,-0.037,-0.041
SMAD2 (UniProt Q15796),0.061,0.087,-0.065,0.04,0.069,-0.004,-0.05,-0.045,-0.034,0.019
SNX9 (UniProt Q9Y5X1),-0.005,0.047,-0.004,-0.024,0.004,0.014,-0.006,-0.011,-0.01,0.028
SSR3 isoform 2 (UniProt Q9UNL2),0.019,0.054,-0.013,-0.003,-0.187,0.037,0.006,0.028,-0.119,-0.011
SLC25A42 (UniProt Q86VD7),0.08,0.01,0.089,0.01,-0.032,-0.026,0.079,-0.137,-0.086,0.066
SPG11 (UniProt Q96JI7),0.586,0.148,-0.089,-0.084,0.128,-0.108,-0.275,-0.073,0.405,-0.002
TM7SF2 (UniProt O76062),-0.012,,,-0.05,,,-0.151,,,
TCOF1 isoform 3 (UniProt Q13428),0.062,,-0.193,-0.172,,,-0.056,,0.101,0.012
SUN1 isoform 9 (UniProt O94901),0.055,0.037,-0.346 (active),0.032,0.066,,-0.052,0.066,0.057,0.094
SYNE2 isoform 2 (UniProt Q8WXH0),0.405,-0.672 (active),,-0.301,0.084,-0.027,-0.007,0.001,-0.045,0.029
TM7SF3 (UniProt Q9NS93),-0.073,0.053,,0.03,-0.101,0.034,0.02,0.061,0.001,0.123
TAF6L (UniProt Q9Y6J9),0.042,0.08,,-0.132,0.009,,-0.051,0.088,-0.069,-0.197
TK1 (UniProt K7ERV3),,0.063,-0.011,,0.028,-0.006,-0.069,0.037,-0.015,0.061
SNX2 isoform 2 (UniProt O60749),,-0.244,0.091,,0.402,-0.186,,-0.033,,
SPAG9 isoform 4 (UniProt O60271),0.019,0.048,,-0.087,-0.103,-0.065,0.272,0.04,0.03,0.119
SPIN4 (UniProt Q56A73),-0.125,,,0.116,,,,,,
SLC39A11 (UniProt Q8N1S5),-0.042,-0.009,,0.05,0.043,0.009,0.07,0.053,-0.144,0.019
SOX5 (UniProt P35711),0.009,0.006,,0.125,0.047,0.018,-0.049,0.012,-0.069,0.095

Target,log2 fold change (erlotinib),log2 fold change [1],log2 fold change [2],log2 fold change [3],log2 fold change [4],log2 fold change [5],log2 fold change [6],log2 fold change [7],log2 fold change [8],log2 fold change [9]
SLC9A6 isoform 3 (UniProt Q92581),0.006,0.013,,-0.103,-0.022,0.18,,-0.068,0.021,0.006
STK17B (UniProt O94768),0.128,,,0.072,,-0.169,,,,
SLC35B1 isoform 2 (UniProt P78383),-0.024,,-0.008,0.127,,0.018,0.085,,-0.021,0.271
SRCAP (UniProt Q6ZRS2),0.039,,,0.031,,0.117,-0.191,,0.059,-0.254
SNX15 (UniProt Q9NRS6),,0.062,,,-0.088,-0.006,0,-0.065,-0.166,-0.072
SLC39A1 (UniProt Q9NY26),0.123,,,0.053,,,,,,
SLC8B1 (UniProt Q6J4K2),0.111,0.089,,0.003,-0.039,0.095,0.016,0.032,,
SMDT1 (UniProt Q9H4I9),,0.012,-0.032,,0.044,0.067,,0.044,0.01,0.036
SREBF1 isoform 4 (UniProt P36956),0.034,,0.045,0.001,,0.068,,,,
TC2N (UniProt Q8N9U0),,0.038,,,0.362,,-0.021,0.054,0.042,-0.004
STK11IP (UniProt Q8N1F8),0.025,0.152,-0.079,-0.243,0.094,0.006,,-0.062,0.042,-0.01
TGFBR1 isoform 2 (UniProt P36897),-0.012,0.084,,-0.051,-0.072,0.043,0.161,0.004,-0.019,0.047
THAP9 (UniProt Q9H5L6),,-0.733 (active),,,0.163,-0.211,0.123,-0.057,,
SRXN1 (UniProt Q9BYN0),,0.335,0.097,,0.036,0.031,0.004,-0.017,-0.021,0.048
SMPD4 isoform 2 (UniProt Q9NXE4),,-0.001,,,0.134,-0.027,,-0.003,-0.011,0.05
TCOF1 isoform 6 (UniProt Q13428),-0.234,,,0.074,,-0.045,0.186,,0.002,0.02
SMARCB1 (UniProt Q12824),,,,,,,,,0.038,0.025
TBC1D2 (UniProt Q9BYX2),,0,-0.042,,0.063,,,-0.006,,
